Our source for the z-score and composite z-score values is PubChem BioAssay.

The nature of assay [1]: E. coli DRC41 culture turbidity changes, primary screen, E. coli filamentation inducer project, strain DRC41, OD650, 48 h (AID 1152).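 Also: E. coli MC1000 strain DRC41 lacking acrAB efflux pump and sulA.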 To be noted: E. coli DRC41 (acrAB sulA), higher = more signal, called active from +8 up or from −8 down.
Assay [2] is described as follows: small-molecule binders of probe aLefty1, primary screen, biochemical, small-molecule microarray, 635/667 nm fluorescence (AID 1153).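 Also: score merges spot fluorescence with signal-to-noise ratio from the scanned slide images.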 To be noted: higher = more signal.
Assay [3] can be described thus: PSAC antagonists in infected red cells, primary screen, cell-based, P. falciparum Indochina, OD700, 1 h (AID 1154). To be noted: P. falciparum Indochina infected RBC osmotic lysis, higher = more signal, called active from +8 up or from −8 down.
Assay [4] can be described thus: PSAC antagonists in infected red cells, primary screen, cell-based, P. falciparum Indochina, OD700, 2 h (AID 1155).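 Also: lysis reports solute entry through the parasite surface anion channel PSAC; channel blockers reduce lysis of infected cells.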 To be noted: P. falciparum Indochina infected erythrocytes, osmotic lysis OD700; higher = more signal, called active from +8 up or from −8 down.
Assay [5] in a line: osmotic lysis modulators in infected erythrocytes, primary screen, PSAC antagonist project, cell-based, P. falciparum Indochina, OD700, 3 h (AID 1156). To be noted: higher = more signal, called active from +8 up or from −8 down.
Assay [6] can be described thus: PSAC antagonists in infected red cells, primary screen, cell-based, P. falciparum Indochina, OD700, 18 h (AID 1157). Conditions: P. falciparum Indochina infected erythrocytes, osmotic lysis OD700, 18 h; higher = more signal, called active from +8 up or from −8 down.
Assay [7] can be described thus: modulators of S6 phosphorylation in cells, primary screen, cell-based, A549, cytoblot, luminescence, serum-stimulated (AID 1158).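 Also: serum-stimulated A549 lung adenocarcinoma cells; signal is phosphorylated S6 detected by cytoblot immunostaining with HRP secondary.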 Conditions: A549 phospho-S6 cytoblot, 5 h, higher = more signal.
Assay [8] has as its target NADPH oxidase 2 (Homo sapiens) (UniProt P04839). Put plainly: NOX2-dependent H2O2 signal modulators, primary screen, NOX inhibitor project, cell-based, HEK293-NOX2, PMA-stimulated, Amplex Red fluorescence (AID 1159). Also: test concentration not given here. Conditions: 45 min, higher = more signal, called active from +8 up or from −8 down.
For assay [9], the target named is NADPH oxidase 4 (Homo sapiens) (UniProt Q9NPH5). Put plainly: NOX4-dependent H2O2 signal modulators, primary screen, NOX inhibitor project, cell-based, HEK293-NOX4, tetracycline-induced, Amplex Red fluorescence (AID 1160). Conditions: 45 min, higher = more signal, called active from +8 up or from −8 down.
NADPH oxidase 4 (Homo sapiens), sequence (Q9NPH5 whole entry, looked up): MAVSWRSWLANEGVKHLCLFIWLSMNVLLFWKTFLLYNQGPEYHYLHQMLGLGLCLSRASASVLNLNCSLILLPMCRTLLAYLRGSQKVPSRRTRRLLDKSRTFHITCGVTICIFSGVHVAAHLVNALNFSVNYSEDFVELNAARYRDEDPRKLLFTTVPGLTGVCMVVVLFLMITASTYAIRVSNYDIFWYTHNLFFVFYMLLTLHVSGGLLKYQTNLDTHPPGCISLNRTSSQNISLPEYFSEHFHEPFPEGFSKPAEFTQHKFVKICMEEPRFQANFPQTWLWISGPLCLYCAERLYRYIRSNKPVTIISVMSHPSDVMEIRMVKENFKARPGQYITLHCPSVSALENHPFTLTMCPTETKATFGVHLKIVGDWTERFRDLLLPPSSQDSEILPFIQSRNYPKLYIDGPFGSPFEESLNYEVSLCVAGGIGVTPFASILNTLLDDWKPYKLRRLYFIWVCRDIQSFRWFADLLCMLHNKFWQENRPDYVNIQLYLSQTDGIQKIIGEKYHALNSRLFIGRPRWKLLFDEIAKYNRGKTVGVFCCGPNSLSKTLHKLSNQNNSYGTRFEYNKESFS
In assay [10] the target is NADPH oxidase 5 (Homo sapiens) (UniProt Q96PH1). Put plainly: NOX5-dependent H2O2 signal modulators, primary screen, NOX inhibitor project, cell-based, HEK293-NOX5, Amplex Red fluorescence (AID 1161). Conditions: HEK293-NOX5, ionomycin, 45 min, higher = more signal.
NADPH oxidase 5 (Homo sapiens), sequence (Q96PH1 whole entry, looked up): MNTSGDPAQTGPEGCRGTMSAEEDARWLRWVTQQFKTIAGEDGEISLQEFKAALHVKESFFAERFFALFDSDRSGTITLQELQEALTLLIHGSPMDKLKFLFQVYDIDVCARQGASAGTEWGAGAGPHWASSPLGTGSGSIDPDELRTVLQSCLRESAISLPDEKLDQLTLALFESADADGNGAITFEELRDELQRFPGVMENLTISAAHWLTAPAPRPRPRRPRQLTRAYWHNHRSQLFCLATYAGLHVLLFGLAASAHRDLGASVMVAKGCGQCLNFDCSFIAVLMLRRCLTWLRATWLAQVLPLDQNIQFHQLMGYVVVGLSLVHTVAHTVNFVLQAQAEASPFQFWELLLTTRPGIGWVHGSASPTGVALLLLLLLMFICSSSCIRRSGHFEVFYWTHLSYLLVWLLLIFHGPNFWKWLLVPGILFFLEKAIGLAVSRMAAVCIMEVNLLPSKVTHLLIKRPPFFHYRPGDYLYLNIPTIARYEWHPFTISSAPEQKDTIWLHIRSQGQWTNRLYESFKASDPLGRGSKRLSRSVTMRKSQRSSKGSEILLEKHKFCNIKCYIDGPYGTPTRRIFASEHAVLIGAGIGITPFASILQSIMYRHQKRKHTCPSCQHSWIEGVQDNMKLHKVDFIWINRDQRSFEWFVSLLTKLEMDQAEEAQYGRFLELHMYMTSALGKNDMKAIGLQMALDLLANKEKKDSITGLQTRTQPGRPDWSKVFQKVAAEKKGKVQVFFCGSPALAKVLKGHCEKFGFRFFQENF
The nature of assay [11]: A549 cell viability effects, profiling panel, calcein-AM fluorescence, 48 h, basal (AID 1162). Also: test concentration not given here. To be noted: higher = more signal.
Assay [12] is described as follows: adipocyte viability effects, profiling panel, cell-based, 3T3-L1 adipocytes, calcein-AM fluorescence, 48 h, basal (AID 1163). Also: test concentration not given here. To be noted: 3T3-L1 adipocytes viability, higher = more signal.
Assay [13] is described as follows: HepG2 cell viability effects, profiling panel, calcein-AM fluorescence, 48 h, basal (AID 1164). Also: test concentration not given here. Conditions: higher = more signal.
The nature of assay [14]: MM1S cell viability effects, profiling panel, calcein-AM fluorescence, 48 h, basal (AID 1165).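 Also: viability of MM1S multiple myeloma cells under basal unstimulated conditions; test concentration not given here.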 Conditions: higher = more signal.
Assay [15] can be described thus: basal RPMI8226 viability, no added stimulus, profiling panel, cell-based, calcein-AM fluorescence, 48 h, PK04 Diversity Set (AID 1166).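 Also: cells grown under basal conditions without added stimulus; test concentration not given here.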 Conditions: RPMI8226 myeloma viability, higher = more signal.
Assay [16] can be described thus: basal HepG2 mitochondrial membrane potential changes, profiling panel, cell-based, JC-1 fluorescence, 24 h, 100 nL compound (AID 1167). Also: test concentration not given here. Conditions: higher = more signal.
The nature of assay [17]: basal 3T3-L1 adipocyte mitochondrial potential changes, profiling panel, cell-based, JC-1 fluorescence, 3T3-L1 adipocytes, 24 h, 100 nL compound (AID 1168). Also: test concentration not given here. Conditions: JC-1 mitochondrial fluorescence, higher = more signal, called active from +8 up or from −8 down.
Assay [18] is described as follows: basal RPMI8226 mitochondrial membrane potential changes, profiling panel, cell-based, JC-1 fluorescence, 24 h, 100 nL compound (AID 1169). Also: test concentration not given here. To be noted: RPMI8226 myeloma, JC-1 mitochondrial potential fluorescence, higher = more signal.
A short description of assay [19]: basal MM1S mitochondrial membrane potential changes, profiling panel, cell-based, JC-1 fluorescence, 24 h, 100 nL compound (AID 1170). Also: test concentration not given here. To be noted: higher = more signal.
The nature of assay [20]: A549 lung cancer cell viability effects, profiling panel, resazurin fluorescence, 24 h, PK04 Diversity Set (AID 1171). Also: test concentration not given here. Conditions: higher = more signal, called active from +8 up or from −8 down. (In general: Resazurin is reduced to fluorescent resorufin, in cell work by metabolically active cells.)

Molecules are shown by their SMILES. The source made the active and inactive calls.

NADPH oxidase 2 (Homo sapiens), sequence (P04839 whole entry, looked up): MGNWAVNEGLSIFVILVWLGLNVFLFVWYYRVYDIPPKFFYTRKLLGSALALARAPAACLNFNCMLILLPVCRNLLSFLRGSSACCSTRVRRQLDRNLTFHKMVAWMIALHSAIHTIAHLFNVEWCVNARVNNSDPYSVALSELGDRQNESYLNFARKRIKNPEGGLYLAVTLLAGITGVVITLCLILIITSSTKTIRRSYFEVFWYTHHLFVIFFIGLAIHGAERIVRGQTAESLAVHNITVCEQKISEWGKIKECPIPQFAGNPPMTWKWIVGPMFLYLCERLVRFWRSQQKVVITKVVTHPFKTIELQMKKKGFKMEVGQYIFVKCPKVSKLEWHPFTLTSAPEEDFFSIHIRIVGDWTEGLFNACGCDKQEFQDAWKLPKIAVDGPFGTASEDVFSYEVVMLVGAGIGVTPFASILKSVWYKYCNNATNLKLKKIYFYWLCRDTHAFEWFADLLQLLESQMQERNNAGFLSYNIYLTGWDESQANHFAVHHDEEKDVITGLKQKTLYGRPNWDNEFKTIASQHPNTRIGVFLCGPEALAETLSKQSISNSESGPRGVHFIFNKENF

Take `COc1ccc(O[C@H]2C=C[C@@H](c3ccccc3)O[C@@H]2CON=CC[C@@H]2C=C[C@H](OC(C)=O)[C@@H](COC(C)=O)O2)cc1`: the z-score was -0.259 (inactive) in assay [1]; 8.95 (active) in assay [3]; 1.95 (inactive) in assay [4]; 1.07 (inactive) in assay [5]; 0.662 (inactive) in assay [6]; -0.981 in [7]. Also, the z-score in assay [8] was -0.279 (inactive); in assay [9], -2.22 (inactive); in assay [10], -1.01; in [11] it was 0.0639; in assay [12], -0.0129; in assay [13], -0.555. Also, the z-score in assay [14] is 0.306; in assay [15], -1.17; in assay [16], -1.33; in assay [17] it was -0.112 (inactive); in assay [18] it was -0.0648; in [19], 0.491. In addition, in [20], the z-score was -0.247 (inactive). Moreover, the composite z-score in [2] is -0.0054.

As for `COc1cccc([C@H]2Oc3ccc(OC)cc3C(=NOC[C@@H](O)COCc3ccco3)[C@@H]2O)c1`, the z-score in [1] is -0.964 (inactive); in assay [3] it was 0.55 (inactive); in [4], -2.05 (inactive); in assay [5], 0.135 (inactive); in assay [6], -2.01 (inactive); in assay [7], 1.04. Also, the z-score in assay [8] is -0.262 (inactive); in [9], 0.378 (inactive); in assay [10] it was -0.104; in [11] it was 0.451; in assay [12], 0.558; in assay [13], 0.819. Also, the z-score in assay [14] was 0.667; in assay [15], 0.414; in assay [16], -0.959; in assay [17], 0.461 (inactive); in assay [18] it was 0.431; in assay [19], -0.751. In addition, the z-score in assay [20] was -1.55 (inactive). Also, the composite z-score in assay [2] was -0.43.

As for `CO[C@@H]1COC(=O)CC=C[C@@H](C)[C@H](OC)COC(=O)[C@@H](C)COC(=O)CC=C[C@H]1C`, the z-score in assay [1] is 0.604 (inactive); in [3], -0.52 (inactive); in assay [4], 0.409 (inactive); in assay [5], -0.28 (inactive); in assay [6] it was 0.377 (inactive); in assay [7], -0.0303. Also, the z-score in assay [8] is -0.387 (inactive); in [9], 0.195 (inactive); in assay [10] it was 0.479; in assay [11], 0.865; in [12] it was -0.159; in [13], 1.48. Further, the z-score was 0.397 in [14]; -0.802 in assay [15]; 1.11 in assay [16]; -0.661 (inactive) in [17]; 0.338 in assay [18]; 0.253 in assay [19]. Moreover, the z-score in assay [20] is 0.134 (inactive). This compound displayed a composite z-score in assay [2] of -0.145.

Regarding `C#CCCCON=C1C[C@@H](O)[C@@H](O)[C@@H]2[C@@H]3C(=O)N(C(C)(C)C)C(=O)[C@@H]3CC[C@@H]12`, the z-score is -0.441 (inactive) in assay [1]; 3.54 (inactive) in assay [3]; 1.28 (inactive) in assay [4]; 0.158 (inactive) in assay [5]; 0.305 (inactive) in assay [6]; 0.929 in assay [7]. Besides, the z-score in assay [8] was 0.934 (inactive); in assay [9], 1.27 (inactive); in assay [10], -0.106; in assay [11], -0.145; in [12], -0.619; in [13], -0.486. In addition, the z-score in [14] was 0.154; in [15], 0.381; in assay [16], -0.465; in assay [17], -0.286 (inactive); in [18], -0.0943; in assay [19] it was -0.283. For the same compound, the z-score in assay [20] is -0.152 (inactive). In [2], this compound yielded a composite z-score of 0.308.

Consider `Cc1ccc(S(=O)(=O)NC(CCc2ccccc2)CC(=O)C(C)(C)C)cc1` (stereo not given), for which the z-score was -0.286 (inactive) in assay [1]; 0.603 (inactive) in assay [3]; 0.0974 (inactive) in [4]; -0.573 (inactive) in assay [5]; 0.124 (inactive) in assay [6]; -0.566 in assay [7]. Also, the z-score in assay [8] was -1.18 (inactive); in assay [9], 0.0624 (inactive); in assay [10] it was -0.868; in [11] it was 0.0378; in [12], -0.795; in assay [13], -0.869. Moreover, the z-score in assay [14] is 0.0642; in [15], -0.156; in [16] it was -0.696; in assay [17], -0.255 (inactive); in assay [18], -0.201; in assay [19], -0.236. The z-score in assay [20] was 1.34 (inactive). For the same compound, in [2], the composite z-score is -0.125.

For the compound `Cc1cc2c(nc1C)CCCN2CC(O)CN1CCCc2nc(C)c(C)cc21`, the z-score in assay [1] was -0.171 (inactive); in assay [3] it was -0.274 (inactive); in assay [4], 0.185 (inactive); in [5], 0.249 (inactive); in [6], -0.0697 (inactive); in assay [7], -0.669. The z-score is 0.803 (inactive) in [8]; 0.628 (inactive) in assay [9]; -0.575 in assay [10]; -0.254 in assay [11]; -0.0412 in [12]; -0.949 in assay [13]. In addition, the z-score in assay [14] was -0.0227; in [15] it was 0.391; in assay [16], 0.00162; in assay [17] it was -0.414 (inactive); in [18], -0.108; in [19], 0.382. The z-score in [20] was 0.189 (inactive). Besides, in assay [2], the composite z-score stood at 0.547.

In the case of `CON=C(C)CCC(=O)OC[C@H]1O[C@H](c2ccccc2)C=C[C@@H]1Oc1ccc(OC)cc1`, the z-score in assay [1] was -2.31 (inactive); in [3] it was 5.54 (inactive); in [4], 1.17 (inactive); in [5], 12.7 (active); in assay [6] it was 0.49 (inactive); in assay [7], -0.312. In addition, the z-score in assay [8] is -2.7 (inactive); in [9] it was -0.458 (inactive); in assay [10], -4.44; in [11] it was -0.208; in [12], -0.119; in assay [13], -0.646. Also, the z-score in assay [14] was -1.32; in [15], -0.0394; in [16], -1.05; in assay [17] it was 0.0208 (inactive); in assay [18], 0.00696; in [19], -0.0885. The z-score in assay [20] is 0.525 (inactive). In assay [2], this compound registered a composite z-score of -0.196.

Take `CCOC(=O)[C@H](Cc1ccccc1)NC(=O)CCC1CC(OC(=O)NCCc2ccc(F)cc2)CC2(CCCC(COC(=O)NCCOC)O2)O1` (stereo not given in full): the z-score in [1] is 0.602 (inactive); in [3] it was 19.4 (active); in [4], 4.99 (inactive); in assay [5], 0.486 (inactive); in assay [6], 0.737 (inactive); in assay [7], 0.011. Further, the z-score was 0.188 (inactive) in assay [8]; 0.251 (inactive) in assay [9]; 0.0245 in assay [10]; -0.153 in assay [11]; -0.41 in [12]; -0.981 in assay [13]. In addition, the z-score is -3.38 in assay [14]; -1.7 in [15]; 0.0204 in assay [16]; 0.872 (inactive) in [17]; -0.326 in assay [18]; -1.48 in [19]. In addition, in assay [20], the z-score is 0.042 (inactive). Further, in assay [2], the composite z-score is -0.0468.

For `COC(=O)[C@H](C)NC(=O)CCC1CC(OC(=O)NCc2ccc3c(c2)OCO3)CC2(CCCC(COC(=O)NCc3cccc(C(F)(F)F)c3)O2)O1` (stereo not given in full), the z-score was -0.39 (inactive) in [1]; 0.598 (inactive) in [3]; -0.529 (inactive) in assay [4]; 0.262 (inactive) in [5]; -0.239 (inactive) in assay [6]; 0.0036 in [7]. The z-score in [8] was 1.5 (inactive); in assay [9] it was 0.971 (inactive); in [10] it was 1.15; in assay [11], -0.828; in [12], -0.0811; in [13], -1.55. Further, the z-score in assay [14] was -2.05; in [15], 0.442; in [16] it was -1.44; in [17] it was -0.123 (inactive); in assay [18], 0.619; in assay [19], -0.213. The z-score in [20] was 0.0249 (inactive). In addition, the composite z-score in assay [2] was -0.045.
